# Source: ChEMBL document CHEMBL4513216, “Probing the Open Global Health Chemical Diversity Library for Multistage-Active Starting Points for Next-Generation Antimalarials” (ACS Infect Dis, 2020)
# The campaign covered roughly 69,000 compounds. About 8,600 (12%) showed an effect of 50% or more. The sample holds strong results, similar compounds and a random draw of the others, so the mix is not that of the screen.
# Test system: Plasmodium berghei
# Assay: Screen against P. berghei liver stage (PbLuc), transformed with Luciferase, at 10uM
# Assay type: functional, HepG2
# Conditions: tested at 10 uM
row,Structure (SMILES),INHIBITION [%]
1,COc1cccc(C(=O)N2CCN(Cc3nc(C(C)C)no3)CC2)c1,43.3
2,Fc1ccc(Sc2ccccc2CNC2=NCCN2)cc1,83.3
3,CC1CN(CC(=O)NC(=O)NCc2cccs2)CCN1CC(F)(F)F (stereo not given),3.03
4,COCC[C@]1(O)CCN(C(=O)C2CCN(C3CCCC3)CC2)C[C@H]1C,9.63
5,O=C(NC1CC1)[C@@H]1CCO[C@@H]2CCN(CC3CCC3)C[C@@H]21,91
6,Cc1cc(-c2cccc3c2CCNC3)cnc1-n1cnnc1,26.4
7,O=C(c1ccc(Cn2ccccc2=O)o1)N1CCSCC1,20.45
8,OC1CCCN(Cc2c(-c3ccco3)[nH]c3ncccc23)C1 (stereo not given),35.3
9,COc1ccccc1CN1C(=O)O[C@@H]2CN(C(C)C)C[C@@H]21,79.5
10,COCCCNC(=O)CN(C)C(=O)c1cc(Cl)ccc1O,-15.8
11,CN1CC(=O)N(c2cccnc2)CC12CCN(C(=O)C1CCCCC1)C2 (stereo not given),31.2
12,CCn1nc(CNC(C)(C)CO)c(-c2ccccc2)n1,20.9
13,N#Cc1cccc(CN2CC3(CCCCN3c3cccnc3)CC2=O)c1 (stereo not given),57.1
14,CC(c1ccc(F)cc1)N1CCN(Cc2nccn2C)CC1 (stereo not given),11.9
15,Cc1nccn1CCC1CCCCN1Cc1ccncc1 (stereo not given),-57.8
16,CCOc1ccccc1OC1CCN(C(=O)c2c[nH]nn2)CC1,33.8
17,Cc1ncc(CO)c(CN2CCCC2c2nc3c(C)cccc3[nH]2)c1O (stereo not given),-125
18,CCc1nc(C2CCCN2CC(=O)NCCOc2ccccc2)no1 (stereo not given),-2.95
19,Cc1cccc(C2(CNC(=O)CO)CCCC2)c1,21.5
20,Cc1cc(NC(=O)c2ccc(Br)cc2F)n(C)n1,-77
21,Cc1cc(C)c2c(NCCC3(O)CCCC3)ncnc2n1,42.3
22,CCCN(C)CC1CCN(c2ncc(Br)cn2)C1 (stereo not given),68
23,CCC1=N[C@@]2(CC[C@@H]3CN(CC)C[C@@H]32)C(=O)N1C,23.1
24,COCCN(Cc1ccccn1)C(=O)CC1OCCc2ccsc21 (stereo not given),58.2
25,CCc1cnc(N)nc1NCc1ccc(OC)cc1OC,73.8
26,CC(C)NC(=O)c1cc2c(s1)CCN2C(=O)CN(C)C,8.67
27,CCC(Nc1nc(C2CCCC2)nc2c1cnn2C)c1ccncc1 (stereo not given),50.8

row,Structure (SMILES),INHIBITION [%]
1,COC(=O)c1cccc(C(=O)N2CCN(c3ccccc3F)CC2)n1,30
2,CC(C)c1cc(NC(=O)CN2CCn3c(nnc3C3CC3)C2)on1,7.5
3,O=C(Cc1c(F)cccc1Cl)Nc1cc(N2CCOCC2)ncn1,30.9
4,Nc1cc2c(nn1)CCN(C(=O)Cc1ccc3c(c1)CCO3)C2,5.42
5,COc1c(Br)c(CC2CC(CO)=NO2)c(OC)c2c1OCO2 (stereo not given),22.6
6,CCC(C)NC(=O)c1ccc(NC(=O)CCCn2cncn2)c(C)c1 (stereo not given),5.64
7,CCCc1n[nH]c(C2CN(C(=O)c3cccc4[nH]ncc34)CCO2)n1 (stereo not given),33.3
8,CN(C)c1nc(CNC(=O)N[C@H](CO)c2ccccc2)cs1,-42
9,Cn1cc(CN2CCC3(CC2)CCN(C(=O)c2cscn2)CC3)cn1,34.4
10,N#CC1(NC(=O)c2ccc(-c3nc(C4CC4)n[nH]3)cc2)CC1,8.38
11,CCS(=O)(=O)c1ccc2c(c1)N1CCS(=O)(=O)N=C1O2,20.1
12,Cc1c(NC(=O)CN(C)S(C)(=O)=O)cccc1OC1CCCC1,-28.2
13,Cn1cccc(NC(=O)NCCc2cccc(O)c2)c1=O,57.3
14,Cc1cccc(C(=O)N2CCCn3c(CN4CCCCC4)nnc3C2)c1,25.2
15,COc1c(CNC2CCCc3ccccc32)c(C)nn1C (stereo not given),37.9
16,CS(=O)(=O)N1CCO[C@@H]2CN(Cc3ccc(F)cc3)CC[C@@H]2C1,10.5
17,Cc1cccc(CN2CCC(N(C)Cc3nnc(C4CC4)n3C)C2)c1 (stereo not given),38.5
18,O=C(NCCN1CCCC1)c1cc2c(s1)CCN2c1ncccn1,61.1
19,COCCCN1CCCN(C(C)C(=O)Nc2ccnn2C(C)C)CC1 (stereo not given),0.139
20,Cc1nc(N(C)C)nc(NCCc2ccccn2)c1C,-43.6
21,COc1ccc(CC2(CO)CCN(c3cc(N)ncn3)CC2)cc1,26.8
22,COCCNC(=O)Nc1cc2c(cc1SC)OCCO2,69.1
23,COCCO[C@H]1CCN(c2ccc(C)nn2)[C@H]1Cc1cnn(C)c1,13.7
24,O=C(NC[C@H]1OC[C@@H](NC2CCCCC2)[C@@H]1O)Nc1ccccc1,26
25,NC(=O)c1cc(-c2cccc(C(=O)O)c2)cs1,29.8
26,CC(=O)N1CCC2(CCN(C(=O)c3ccc(C)c(C(F)(F)F)c3)CC2)C1,16.5
27,Cc1ccc2cnn(CCC(=O)Nc3c(C)nn(C)c3C)c2c1,-8.19

row,Structure (SMILES),INHIBITION [%]
1,O=C(NCCCO)NCCc1cc(F)ccc1F,22.6
2,Cn1cccc1C1CCCN1Cc1noc(C(C)(C)C)n1 (stereo not given),-40.5
3,CC(=O)N1CCC2(CC1)CN(C)CC[C@H]2C(F)(F)F,-22.1
4,Cc1nc(CNC(=O)c2cc(COc3cccc(F)c3)[nH]n2)n[nH]1,10.1
5,COCCn1ccc(NC(=O)CNC(=O)CC(C)(C)C)n1,34.9
6,COCCC(Cc1cccc(Br)c1)C(=O)N(C)C (stereo not given),-28.4
7,O=C(c1cocn1)N1CCC2(CC1)COC(COCc1ccccn1)C2 (stereo not given),8.03
8,c1cnnc(N2CCCC(NCc3ccncc3)C2)c1 (stereo not given),30.8
9,CCS(=O)(=O)N1CCC2(CCN(Cc3cccc(OC)c3)CC2)CC1,34.6
10,CC1c2ncc(CNC(=O)C3CC3)n2CCN1Cc1ccsc1 (stereo not given),-10.3
11,O=C(CCSc1ccccc1F)NCc1cccnc1,-0.514
12,CN(Cc1nc(Cc2cccc(C(F)(F)F)c2)no1)C1CCOCC1,22.1
13,COC1COC2(CCN(Cc3ccccc3F)CC2)C1 (stereo not given),3.25
14,O=C(O)CCc1ccc(S(=O)(=O)Nc2cnn(CC3CC3)c2)cc1,5.51
15,CCn1cc2c(n1)CN(C(=O)c1ccncc1)CC2COCC1CC1 (stereo not given),-30.1
16,Cc1nc(C)c(C)c(NCCSc2ccccn2)n1,60.2
17,CCOCCN(C)C(=O)Nc1cccc2c1CCN(CC)C2,3.48
18,O=C(NCC1CCC2(CCNCC2)CO1)c1cnccn1 (stereo not given),73.3
19,CCc1nc(C)ncc1C(=O)N1CCN(CC)c2ccccc21,47.7
20,CC(C)CN1CC[C@@H]2[C@@H]1CCN2S(=O)(=O)c1cn(C)cn1,13.7
21,Cn1nc(C(=O)NN2CCOCC2)c(Cl)c1C(F)(F)F,-23
22,CCC[C@@H]1CN(C(=O)c2cc(-c3cccs3)n(C)n2)C[C@H]1NS(C)(=O)=O,18.8
23,O=C(CN1CCCC(c2ccn[nH]2)C1)Nc1nc2c(s1)CCCC2 (stereo not given),86.9
24,CC(=O)N(Cc1noc(C)n1)C1CCN(Cc2c(C)noc2C)C1 (stereo not given),-27.8
25,OC1(CN2CCCCC2)CCN(c2cccc(C(F)(F)F)n2)C1 (stereo not given),46.7
26,Cc1nnc([C@H]2C[C@H]3OCC[C@H]3N(S(=O)(=O)C3CC3)C2)o1,26
27,Fc1ccc(CNCc2nnc3n2CC(C(F)(F)F)CC3)cc1 (stereo not given),63

row,Structure (SMILES),INHIBITION [%]
1,Cc1cccc(N2N=C(C(=O)NC(C)Cn3cccn3)CCC2=O)c1 (stereo not given),50.5
2,Cn1cc(C2CCCN2C(=O)c2ccc(Br)o2)cn1 (stereo not given),12.2
3,C[C@@H]1CCC[C@H](C)N1CC(=O)N1CCc2[nH]c(-c3ccccc3)nc2C1,64.8
4,FC(F)(F)c1nc(NC2CCCC2)c2ccccc2n1,88.4
5,CCN(CCO)C[C@@H]1CN(c2cc(C(F)(F)F)cc(C)n2)C[C@@H]1CO,12.9
6,O=C1CC2(CCN(c3nncs3)C2)CN1c1cncnc1 (stereo not given),15.4
7,CC1CC(=O)c2cc(C(=O)N3CCc4ccccc4C3)c(=O)[nH]c2C1 (stereo not given),10.9
8,Cn1cc(C(=O)NC[C@@H]2OC[C@H]3CN(Cc4ccco4)CC[C@H]32)cn1,-1.53
9,NC(=O)NC(=O)CCN1CCCC1c1nc(C2CCCCC2)co1 (stereo not given),-5.33
10,COc1ccccc1C1(O)CCCN(C(=O)c2csc(C(C)=O)c2)C1 (stereo not given),36
11,CN(C)CC1CN(Cc2cc(Cl)cc3cccnc23)CCO1 (stereo not given),23.4
12,COc1ncc(NS(=O)(=O)c2ccc(F)c(F)c2)c(OC)n1,11.6
13,c1ccc(C[C@H]2CN(Cc3nccs3)CC[C@@H]2OCC2CC2)cc1,62.5
14,Cc1csc2c(N3CCNC(C(=O)N4CCCC4)C3)ncnc12 (stereo not given),-10.1
15,Cc1ncsc1CN1CC[C@H](O)[C@@H](n2cnc3c(N)ncnc32)CC1,50.1
16,O=S(=O)(NCCCn1cncn1)c1ccc2c(c1)CCCC2,50.4
17,Cc1cc(NC(=O)CN2CCOC(CN(C)C)C2)n(C)n1 (stereo not given),4.35
18,c1cncc(CN(CCCn2ccnc2)CC2CCOC2)c1 (stereo not given),44.8
19,Cc1c(Br)cccc1C(=O)NCC1CCCNC1 (stereo not given),42.3
20,COc1ccc(F)cc1CN1CCC(O)(CN2CCCCC2)C1 (stereo not given),16.1
21,CN(C)C(=O)c1noc2c1CN(C(=O)CCCN1CCCCC1)CC2,41.5
22,Cn1cnc2c1CCN(CC(=O)NC1CCCCNC1=O)C2 (stereo not given),-7.72
23,O=C(c1ccnnc1)N1C[C@H](OCC2CCOCC2)[C@H]2OCCC[C@H]21,4.68
24,CC1N(CC2CC2)C(=O)COC12CCN(C(=O)c1ccncc1)CC2 (stereo not given),48.2
